This is an account of results in ChEMBL document CHEMBL4513216, “Probing the Open Global Health Chemical Diversity Library for Multistage-Active Starting Points for Next-Generation Antimalarials” (ACS Infect Dis, 2020).

About 8,600 (12%) of roughly 69,000 compounds showed an effect of 50% or more. Many of the other results were omitted from the sample, so strong results are more common in it than they were.

In the assay the test system is Plasmodium berghei. Briefly: Screen against P. berghei liver stage (PbLuc), transformed with Luciferase, at 10uM. The format is functional, HepG2. The following applies: tested at 10 uM.
For the compound `Cc1cc(C(=O)N2CCCC(C)C2)ccc1NCC(=O)N1CCOCC1` (stereo not given), the INHIBITION came out at -47.6%.
In the case of `Cc1cncc(C(=O)N2CCO[C@H]3[C@H](OCCN(C)C)CC[C@@H]32)c1`, the INHIBITION is reported as 14.5%.
In the case of `Cc1ocnc1C(=O)N(C)[C@@H]1CC[C@@H](Oc2ccccc2)[C@@H]1O`, the INHIBITION is reported as 16.2%.
As to `CC(=O)N[C@@H]1Cc2ccccc2[C@H]1Nc1ccncn1`, the INHIBITION was determined as 67.5%.
The value for `CCc1n[nH]c(C2CN(C(=O)c3ccc4c(c3)CCC4)CCO2)n1` (stereo not given) was -12.1%.
As for `CS(=O)(=O)N1CCCC(c2cccc(-c3ccccc3F)n2)C1` (stereo not given), the INHIBITION is reported as 12.675%.
As for `CC(=O)N(Cc1ncc(C(C)C)o1)C1CCN(CCC#N)C1` (stereo not given), the figure is -6.865%; as for `N#CCCN(C(=O)CN1CCCC1c1ccsc1)c1ccccc1` (stereo not given), -2.95%.
The value for `CCCSc1ncc(Cl)c(C(=O)NC(CCSC)C(=O)O)n1` (stereo not given) was 26.3%; that for `COc1cc(N2CCO[C@H]3[C@@H](Oc4cccnc4)CC[C@@H]32)ncn1` was 23.5%.
As for `CC(C)c1ccc(/C=C/CC(=O)NC2CCN(C(N)=O)C2)cc1` (stereo not given), the figure is 36.5%.
Take `CN1CCC(c2nc3ccc(-c4cccc(F)c4)cn3n2)CC1`: the INHIBITION was 33.5%.
Regarding `CC(C)c1cc(C(=O)N2CCc3ccccc3C2C(=O)O)nn1C` (stereo not given), the INHIBITION stood at -28%.
As for `Cc1ccc(CNC(=O)CN2CCN(CCO)CC2)s1`, the figure is 5.64%.
Consider `c1cncc(OCCCNC2COc3ccccc3C2)c1` (stereo not given), for which the INHIBITION was 38.5%.
The value for `COC(=O)C1CCN(C(=O)c2cc(Br)ccc2-n2cnnn2)CC1` was 53.8%; that for `O=C(O)c1ccnc(SCC(F)(F)F)c1` was 57%.
As for `Cc1cc(NC(=O)NC(C)(C)c2nc(C)c(C)s2)no1`, the figure is 29.1%; as for `CC(OCC1CC1)C(=O)NCCC(=O)Nc1ccccn1` (stereo not given), 1.74%.
The value for `Cc1ccc(CN2Cc3nnn(C)c3C(COCC(=O)N(C)C)C2)s1` (stereo not given) was 42.1%; that for `CCN(CC)c1ccc(NC(=O)NCC2CCOC2)cn1` (stereo not given) was -45.3%.
For `O[C@@H]1CC(CNCC2CC2)(COc2cccnc2)C[C@@H]1O` (stereo not given in full), the INHIBITION amounted to 51%.
As for `CS(=O)(=O)NC1CCc2[nH]c(=O)ccc2C1` (stereo not given), the figure is 30.5%; as for `Cc1nc2c(c(=O)n1C)CCN(Cc1cc3ccccc3[nH]1)CC2`, 60.4%.
Regarding `Cc1cccc2c1cnn2CCCNC(=O)C(C)C`, the INHIBITION is recorded as 0.139%.
For the compound `CC(C)Cc1noc(-c2ccc(NCc3noc(C(C)C)n3)nc2)n1`, the INHIBITION is given as -26%.
For the compound `CN(C)C(=O)[C@H]1C[C@H]2OCC[C@H]2N(Cc2ccc(F)cc2)C1`, the INHIBITION was 53.2%.
Take `Cc1[nH]ccc1C(=O)N1CCCC(c2ccc(C(=O)O)cc2)C1` (stereo not given): the INHIBITION is recorded as 2.7%.
The value for `CCC(CO)N(Cc1ccc(F)cc1)Cc1c(C)nn(C)c1Cl` (stereo not given) was -8.66%; that for `COC[C@@]12CCO[C@@H]1CCN(Cc1sccc1C)C2` was 34%.
